The values below come from PubChem BioAssay AID2315 (National Center for Advancing Translational Sciences (NCATS), 2010).

Molecules are shown by their SMILES. The campaign covered roughly 290,000 compounds. About 27,000 (9.3%) were called active. No stated cut-off is given here; in the data, active means inhibition mostly above about 28% (no sharp cut-off); inactive means mostly below about 43%. The sample as a whole holds a higher share of actives than the screen did.

The experiment in a line: A qHTS for Small Molecule Inhibitors of Shiga Toxin. On inhibition: 0% is about no effect. The conditions noted are these: Vero cells, Shiga toxin protein synthesis inhibition reporter; at 38.7 µM, active compounds read high.
Usually inhibition stands for the drop in the measured response relative to a control, in per cent. Consider `Cc1nn(Cc2ccccc2Cl)c(Cl)c1C(=O)OC(C(=O)NC(N)=O)C(C)C` (centres undefined), for which the inhibition was 8.84% (inactive).

Consider `CCN(CC)c1ccc(C(=O)N/N=C/c2ccc(N3CCOCC3)cc2)cc1`, for which the inhibition was -11.2% (inactive).

With `Cc1cc(O)ccc1-c1cnc2ccccc2n1`, the inhibition is 99.9% (active).

Turning to `Nc1ccc(-c2sc(N)nc2-c2ccccc2)cc1`, the inhibition is -12.4% (inactive).

`COc1ccc(/C=C/C(=O)N2CCCC2)cc1OC`: the inhibition is 3.99% (inactive).

Consider `CCNC(=O)CCc1nc(-c2ccc(C(C)(C)C)cc2)no1`, for which the inhibition is 42.8% (active).

For the compound `Cc1cc(C)cc(NC(=O)NC2CCCCCCC2)c1`, the inhibition was 14.2% (inactive).

Turning to `O=C(Nc1nnc(C2CC2)s1)c1ccccn1`, the inhibition is 109% (active).

Regarding `NS(=O)(=O)c1ccc(CCNS(=O)(=O)c2cccc3cccnc23)cc1`, the inhibition is -5.83% (inactive).

As to `Cc1cc(-c2n[nH]c(=S)n2-c2ccc(C)c(C)c2)no1`, the inhibition is 6.5% (inactive).

As for `COC(=O)c1ccc(-n2cnc3ccccc32)nc1`, the inhibition was 159% (active).

Consider `CCOC(=O)C1CCCN(CCSc2ccc(C)cc2)C1` (centres undefined), for which the inhibition is 30% (inactive).

As for `C/C(N)=C(/C#N)C(=O)COC(=O)c1cc(-c2ccc(C)cc2)nc2ccccc12`, the inhibition is 53.2% (active).

`COCCCn1c(CCC(=O)O)ccc1-c1ccc(F)cc1`: the inhibition is 13% (inactive).

With `Cc1ccccc1CSc1nnc(Cn2c(=O)sc3ccccc32)n1C`, the inhibition is -3.34% (inactive).

With `Cc1ccc(S(=O)(=O)N2CCN(c3ccccc3)CC2)cc1C`, the inhibition was -9.21% (inactive).

On to `O=C(Cc1ccc(Cl)cc1)NC(=S)Nc1ccccc1O`, for which the inhibition was -14.5% (inactive).

Regarding `CCCS(=O)(=O)N1CCN=C1SCc1cccc(F)c1`, the inhibition is -4.79% (inactive).

Turning to `O=C(c1ccc2c(c1)N(Cc1ccc(F)cc1)C(=O)c1ccccc1S2(=O)=O)N1CCN(c2ccccn2)CC1`, the inhibition is -2.78% (inactive).

As for `C=CCOc1cccc(C2NC(=O)c3ccccc3O2)c1` (centres undefined), the inhibition is 5.66% (inactive).

With `CCOC(=O)/C(C#N)=C/c1ccc(OCC(=O)Nc2ccccc2)c(OC)c1`, the inhibition was 70.9% (active).

As for `COc1ccc(C(=O)Nc2cccnc2)cc1C(=O)Nc1cccnc1`, the inhibition is 9.57% (inactive).

For `COCc1c(C(=O)N/N=C/C2CC=CCC2)nnn1-c1nonc1N` (centres undefined), the inhibition was -2.4% (inactive).

With `Cc1nc2ccccc2c(-c2ccccc2)c1C(=O)c1ccccc1`, the inhibition was -2.44% (inactive).

On to `COc1ccc(NS(=O)(=O)c2ccc3oc(SCC(N)=O)nc3c2)cc1`, for which the inhibition is -13.2% (inactive).

Take `O=C(NCC(=O)N1CCC2(CC1)NCCc1[nH]cnc12)c1ccc(Br)cc1`: the inhibition was -10% (inactive).

In the case of `Cc1cc(-c2ccc(C)c(S(=O)(=O)NCCCN(Cc3ccccc3)C(C)C)c2)on1`, the inhibition is -6.03% (inactive).

On to `CCOC(=O)c1cc(S(=O)(=O)NCCc2ccc(OC)c(OC)c2)cn1C`, for which the inhibition was -9.15% (inactive).

As to `Clc1ccc(C[n+]2cc(-c3ccccc3)n3c2CCC3)cc1`, the inhibition was 12.3% (inactive).

Regarding `O=C(NC(c1ccccc1)c1ccccc1)N1CCN(CCO)CC1`, the inhibition is 8.02% (inactive).

`COc1cc(CCC(=O)N2CCN(c3ccccc3Cl)CC2)cc(OC)c1OC`: the inhibition was -6.24% (inactive).

Regarding `Cc1ccnc(NC(=O)CCNS(=O)(=O)c2ccc(C)c(C)c2)c1`, the inhibition is 75.2% (active).

In the case of `CCC1CCCCN1C(=S)Nc1ccc(S(=O)(=O)Nc2ncccn2)cc1` (centres undefined), the inhibition was 8.74% (inactive).

As for `CC(C(=O)NCCc1ccc(S(N)(=O)=O)cc1)N1C(=O)CC(C)(C)Sc2ccccc21` (centres undefined), the inhibition is -10.5% (inactive).

In the case of `Cc1cc(Cl)c(S(=O)(=O)N(C)C)cc1OCC(N)=O`, the inhibition was 9.4% (inactive).

As for `CN(C)c1ccc(S(=O)(=O)NCC(=O)NCC2CCCCC2)cc1[N+](=O)[O-]`, the inhibition was 3.92% (inactive).

For `O=C(c1ccccc1)N1CCC(CC2CC(c3ccc(Cl)cc3)=NO2)(C(=O)NCC2CCCCC2)CC1` (centres undefined), the inhibition was -0.8% (inactive).

For `COc1ccc(NC(=O)C2=CC(c3ccc(OC)c(OC)c3)=NS(=O)(=O)N2C)cc1`, the inhibition was 7.8% (inactive).

As for `O=[N+]([O-])c1cc([N+](=O)[O-])c(Oc2cc(F)cc(F)c2F)cc1NN1CCCCC1`, the inhibition was 1.85% (inactive).

In the case of `Cc1cs/c(=N\N=C\c2ccc(O)cc2)n1Cc1ccco1`, the inhibition was 0% (active).

Take `CCCCCc1c(C)nc(N2CCN(Cc3ccc4c(c3)OCO4)CC2)[nH]c1=O`: the inhibition was 7.82% (inactive).

For the compound `COc1cccc(-c2nc(CS(=O)(=O)CC(=O)NCCc3ccc(OC)c(OC)c3)c(C)o2)c1`, the inhibition is -8.6% (inactive).

As to `COc1cccc(NC(=O)[C@H](Cc2c[nH]c3ccccc23)NC(=O)[C@@H]2Cc3ccccc3CN2)c1`, the inhibition is 9.71% (inactive).

Turning to `CCCOC(=O)c1cc2ccccc2oc1=O`, the inhibition is 18.4% (inactive).

For the compound `COC(=O)c1ccc(COC(=O)c2cnccn2)cc1`, the inhibition is 5.86% (inactive).

Take `O=C(Cc1c(Cl)cccc1Cl)NC1CC1`: the inhibition is -3.23% (inactive).

`c1ccc(-c2cn3cccnc3n2)cc1`: the inhibition is 58.5% (active).

For the compound `CC(C)C(OC(=O)c1cccs1)C(=O)NC1CCCCC1` (centres undefined), the inhibition is 8.34% (inactive).

Regarding `Cc1ccc(S(=O)(=O)NCCC(=O)Nc2cccc(S(N)(=O)=O)c2)cc1C`, the inhibition was 3.14% (inactive).

With `c1ccc(Nc2nc(-c3ccncc3)cs2)nc1`, the inhibition is 75.1% (active).

Turning to `CCOC(=O)Cc1csc(NC(=O)C(C)(C)C)n1`, the inhibition is 86.2% (active).

Turning to `COc1ccc(C(=O)NC(=S)NNC(=O)CCc2ccccc2)cc1`, the inhibition is 18.3% (inactive).

Regarding `Cc1cc2c(c(=O)n1Cc1ccccc1)C1O[C@](CCCCN3C(=O)c4ccccc4C3=O)(Cc3ccccc31)O2`, the inhibition entry was “inactive”.

In the case of `COc1ccc2oc(C(=O)NCc3ccco3)c(C)c2c1`, the inhibition was 57% (active).

On to `CC(=O)Nc1ccc(-c2csc(NC=C3C(=O)OC(C)(C)OC3=O)n2)cc1`, for which the inhibition was 54% (inactive).

In the case of `CC(C)c1ccc(-c2noc(C3CCCN(S(C)(=O)=O)C3)n2)cc1` (centres undefined), the inhibition is 64.2% (active).

For `Cc1nc2ccc(NC(=O)C(F)(F)F)cc2o1`, the inhibition is -11.6% (inactive).

Regarding `O=S(=O)(c1ccc(-c2ccno2)s1)N1CCCCC1`, the inhibition is -11.5% (inactive).

In the case of `COc1cccc(CNC(=O)CCCC(=O)Nc2cccc([N+](=O)[O-])c2)c1`, the inhibition is -12.3% (inactive).

With `Cc1cc(C(F)(F)F)nc(SCC(=O)Nc2nccs2)n1`, the inhibition was -9.67% (inactive).

On to `O=C(Nc1ccn(Cc2ccccc2F)n1)c1ccc(COc2ccc(Cl)cc2Cl)o1`, for which the inhibition is 21.8% (inactive).

As to `CC1(C)NC(=O)N(CC(=O)Nc2cc(C(F)(F)F)cc(C(F)(F)F)c2)C1=O`, the inhibition is 10.9% (inactive).

Take `O=C1COc2ccc(S(=O)(=O)NCCc3ccc(Cl)cc3)cc2N1`: the inhibition is 2.79% (inactive).

Consider `CCN(CC)C(=O)C(=O)c1cn(CC(=O)NCc2ccc3c(c2)OCO3)c2ccccc12`, for which the inhibition was -11.5% (inactive).

Regarding `Cc1ccc(NC(=O)CSc2nn3c(=O)c(C)nnc3s2)cc1Cl`, the inhibition was 7.47% (inactive).

Consider `CSc1cccc(NC(=O)C2CCCN2S(=O)(=O)c2ccc3c(c2)CCC(=O)N3)c1` (centres undefined), for which the inhibition is 25.9% (active).

Turning to `COc1ccc(C(=O)NC2CC(C)(C)NC(C)(C)C2)cc1OC`, the inhibition was 2.67% (inactive).

Regarding `CC(C)c1ccc(Cc2nnc(NCCCO)[nH]c2=O)cc1`, the inhibition is -6.37% (inactive).

As to `O=C(N/N=C/c1ccco1)c1ccc(C(=O)N/N=C/c2ccco2)o1`, the inhibition is -3.95% (inactive).

Turning to `COCCn1c(=NC(=O)c2ccccc2[N+](=O)[O-])sc2cc(S(C)(=O)=O)ccc21`, the inhibition is 21.4% (active).

`CC(=O)c1ccc(N2CCN(CC(O)c3ccccc3)CC2)cc1` (centres undefined): the inhibition is 26.5% (inactive).

With `CC(=O)N1CCN(CC(=O)Nc2ccc(SC(F)F)cc2)CC1`, the inhibition is -12.2% (inactive).

Regarding `O=C(NCc1ccco1)c1ccc([N+](=O)[O-])cc1Cl`, the inhibition is -6.09% (inactive).

As to `Cc1ccc(N=Cc2c(O)cc(C)oc2=O)c(C)c1`, the inhibition is -1.09% (inactive).

Consider `FC(F)(F)c1cnc(Oc2ccccc2-c2nnc(-c3ccc(Cl)cc3)o2)c(Cl)c1`, for which the inhibition was 5.98% (inactive).

Turning to `Cc1ccc(S(=O)(=O)N(CC(O)CN2C(=O)NC(C)(C)C2=O)c2cccc([N+](=O)[O-])c2)cc1` (centres undefined), the inhibition is -12.9% (inactive).

Consider `CCOc1ccccc1NC(=S)NC(=O)CCc1ccccc1`, for which the inhibition was -2.78% (inactive).

Consider `Clc1cccc(-c2nc3nc4ccccc4nc3n2Cc2ccco2)c1`, for which the inhibition was 75.4% (active).

Take `Cc1cc(-c2csc(N)n2)c(C)n1-c1ccccc1`: the inhibition is 34.4% (inactive).

Take `CCn1c(CSc2nc(C)cc(C)n2)nnc1SCC(N)=O`: the inhibition is -9.49% (inactive).

In the case of `COC(=O)c1ccc(COc2ccc(C#N)cc2)o1`, the inhibition is -6.04% (inactive).

Turning to `COCCNC(=O)c1ccc(S(=O)(=O)c2ccc(Cl)cc2)c(NC(C)=O)c1`, the inhibition was -11.4% (inactive).

As to `N#CCC(=O)N/N=C/c1cn(Cc2ccc3ccccc3c2)c2ccccc12`, the inhibition was -10.8% (inactive).

Consider `COC(=O)c1ccc(COc2ccc(/C=C/C(=O)c3ccc(OC)c(CSCC(=O)O)c3)cc2OC)cc1`, for which the inhibition was 10.1% (inactive).

Take `CS(=O)(=O)c1ccc2nc(NC(=O)CN3CCCCCC3)sc2c1`: the inhibition is 18.3% (inactive).

As to `Cc1cc(OC(=O)c2ccc(OC(C)C)cc2)c([N+](=O)[O-])c(=O)[nH]1`, the inhibition was 13% (inactive).

As for `O=C(COC(=O)c1ccc2c(c1)OCCO2)NCc1ccccc1`, the inhibition is 19.3% (inactive).

With `COc1ccc(-c2csc(Nc3ccccn3)n2)cc1`, the inhibition was 48% (active).

`Cc1ccc(C)c(NS(=O)(=O)c2c(C)[nH]c(C)c2C(=O)N2CCCCC2)c1`: the inhibition is 2.83% (inactive).

For `Cn1c(=NC(=O)C2CC2)sc2cc(F)cc(F)c21`, the inhibition was -1.62% (inactive).

In the case of `O=C(Nc1ccc(NC(=O)c2ccco2)c(Cl)c1)c1cccc([N+](=O)[O-])c1`, the inhibition was 15.6% (inactive).

Take `OC(c1nc2ccccc2[nH]1)C(O)C(O)C(O)c1nc2ccccc2[nH]1` (centres undefined): the inhibition is 19.2% (inactive).

For the compound `COc1ccccc1CC(=O)Nc1ccc([N+](=O)[O-])cc1OC`, the inhibition is 2.24% (inactive).

As for `CCOc1ccc(N2C(=O)CC(N(CCc3ccc(OC)c(OC)c3)C(=S)Nc3ccccc3)C2=O)cc1` (centres undefined), the inhibition was 9.09% (inactive).
